The panel holds about 79,000 compounds, 15% with a hit somewhere; the sample as a whole holds those more often. Active and inactive are the calls of the source. No stated cut-off is given here; in the data, active means growth inhibition above about 70%; inactive means the rest.
Columns and labels:
[1] = NCI Yeast Anticancer Drug Screen. Data for the rad52 strain (AID 147);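 further: 0% = growth of vehicle-treated control cultures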; details: S. cerevisiae rad52 mutant growth inhibition, stronger effect = higher value
How it was run: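 The repair-mutant yeast strain was incubated with compounds, then growth was read and inhibition derived relative to vehicle.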

[2] = NCI Yeast Anticancer Drug Screen. Data for the wt1 strain (AID 149);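 further: 0% = growth of vehicle-treated wt1 cultures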; details: S. cerevisiae wt1 strain (SPY 50644) growth inhibition, stronger effect = higher value
How it was run: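 wt1 strain grown with compound or vehicle; inhibition taken from the growth difference.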

[3] = NCI Yeast Anticancer Drug Screen. Data for the rad50EPP+ strain (AID 151);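 further: 0% = growth of vehicle-treated control cultures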; details: S. cerevisiae rad50 mutant strain, stronger effect = higher value
How it was run: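 Vehicle-normalised growth inhibition; rad50EPP+ yeast strain, altered in DNA damage repair, compound-treated.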

[4] = NCI Yeast Anticancer Drug Screen. Data for the mgt1 strain (AID 153); details: S. cerevisiae mgt1 mutant growth inhibition, stronger effect = higher value
How it was run: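 Vehicle-normalized growth inhibition is determined in mgt1 yeast, a strain selected for a defined alteration in DNA repair or cell cycle control.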

[5] = NCI Yeast Anticancer Drug Screen. Data for the rad50 strain (AID 155);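 further: 0% = growth of vehicle-only cultures of the same strain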; details: S. cerevisiae rad50 strain growth inhibition, stronger effect = higher value
How it was run: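 DNA repair mutant yeast, compound exposure, growth read-out; inhibition is taken relative to vehicle.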

[6] = NCI Yeast Anticancer Drug Screen. Data for the mec2-1 strain (AID 157); details: S. cerevisiae mec2-1 strain, stronger effect = higher value
How it was run: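 Mutant yeast (mec2-1) grown with compound; growth inhibition relative to vehicle control reported.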

[7] = NCI Yeast Anticancer Drug Screen. Data for the rad14 strain (AID 159);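 further: 0% = growth of vehicle-treated control cultures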; details: S. cerevisiae rad14 strain growth inhibition, stronger effect = higher value
How it was run: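 DNA repair-defective yeast, compound-exposed; % growth inhibition derived by comparison with vehicle-treated controls.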

[8] = NCI Yeast Anticancer Drug Screen. Data for the CLN2oe strain (AID 163);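 further: 0% = growth of vehicle-only control cultures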; details: S. cerevisiae CLN2oe strain, stronger effect = higher value
How it was run: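 Compounds are applied to yeast harbouring a defined cell-cycle control change; reduced growth compared with vehicle-treated controls gives the value.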

[9] = NCI Yeast Anticancer Drug Screen. Data for the cln2 rad14 strain (AID 165);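 further: 0% = growth equal to vehicle treated cultures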; details: S. cerevisiae cln2 rad14 strain, stronger effect = higher value
How it was run: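 Readout is yeast growth inhibition versus vehicle-treated controls, using a strain with cln2 and rad14 alterations exposed to compound.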

[10] = NCI Yeast Anticancer Drug Screen. Data for the bub3 strain (AID 167); details: S. cerevisiae bub3 mutant strain, stronger effect = higher value
How it was run: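 In this screen, a yeast mutant lacking normal mitotic checkpoint function is challenged with compound. Relative growth versus vehicle gives the inhibition value.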

[11] = NCI Yeast Anticancer Drug Screen. Data for the wt2 strain (AID 169);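 further: 0% = growth of vehicle-treated yeast cultures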; details: S. cerevisiae wt2 strain growth inhibition, stronger effect = higher value
How it was run: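 Against vehicle-treated controls, the growth of yeast exposed to each compound was compared, and the inhibition was recorded.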

[12] = NCI Yeast Anticancer Drug Screen. Data for the mlh1 strain (AID 171);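 further: 0% = growth of vehicle-treated control cultures of the same strain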; details: S. cerevisiae mlh1 strain growth inhibition, stronger effect = higher value
How it was run: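 Measured: yeast growth. Reference: vehicle-treated controls. Organism: strain with a defined alteration affecting DNA damage repair or cell cycle control, treated with compound.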

[13] = NCI Yeast Anticancer Drug Screen. Data for the sgs1 strain (AID 173);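 further: 0% = growth of vehicle-only control cultures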; details: S. cerevisiae sgs1 mutant, stronger effect = higher value
How it was run: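 Each compound was added to cultures of the altered yeast strain. Growth was recorded, and inhibition was derived by comparison with vehicle controls.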

[14] = NCI Yeast Anticancer Drug Screen. Data for the mlh1 rad18 strain (AID 175); details: S. cerevisiae mlh1 rad18 strain growth inhibition, stronger effect = higher value
How it was run: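 Genetically defined yeast (DNA repair-deficient) exposed to compounds; growth inhibition determined relative to vehicle.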

[15] = NCI Yeast Anticancer Drug Screen. Data for the rad18 strain (AID 177); details: S. cerevisiae rad18 mutant growth inhibition, stronger effect = higher value
How it was run: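 Vehicle-treated cultures served as the baseline for scoring compound-induced growth inhibition in DNA-repair-mutant yeast.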

[16] = NCI Yeast Anticancer Drug Screen. Data for the sgs1 mgt1 strain (AID 161);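 further: 0% = growth of cultures given vehicle only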; details: S. cerevisiae sgs1 mgt1 strain, stronger effect = higher value
How it was run: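 This yeast growth screen uses a strain with defined DNA-repair lesions; compound-treated growth is compared with vehicle-treated growth.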

[17] = at 5.0 µM (retest, dose inferred, filed as 0.5)
[18] = at 50.0 µM (retest, dose inferred, filed as 5.0)

Measured: growth inhibition

S=C(N/N=C(/c1ccccc1)c1ccccn1)N1CCCCCC1
active: [5]; [18] 96% | [5]; at 50.0 µM 76.7% | [6]; [18] 97% | [6]; at 50.0 µM 80.5% | [9]; [18] 96% | [9]; at 50.0 µM 82.5% | [10]; [17] 95% | [10]; [18] 97% | [10]; at 50.0 µM 87.8% | [14]; [17] 93% | [14]; [18] 97% | [14]; at 50.0 µM 86.2%
inactive: [1]; at 1.2 µM 42% | [1]; at 3.7 µM 52% | [1]; at 11.0 µM 57% | [1]; at 33.0 µM 57% | [1]; at 100.0 µM 41% | [2]; at 1.2 µM -3% | [2]; at 3.7 µM 3% | [2]; at 11.0 µM 4% | [2]; at 33.0 µM 2% | [2]; at 100.0 µM -2% | [3]; at 1.2 µM 5% | [3]; at 3.7 µM 7% | [3]; at 11.0 µM 8% | [3]; at 33.0 µM 3% | [3]; at 100.0 µM 6% | [4]; at 1.2 µM -5% | [4]; at 3.7 µM -7% | [4]; at 11.0 µM 16% | [4]; at 33.0 µM -18% | [4]; at 100.0 µM -6% | [5]; at 1.2 µM 0% | [5]; at 3.7 µM 6% | [5]; [17] 5% | [5]; at 11.0 µM -20% | [5]; at 33.0 µM 4% | [5]; at 100.0 µM 8% | [6]; at 1.2 µM 1% | [6]; at 3.7 µM 0% | [6]; [17] 24% | [6]; at 11.0 µM 4% | [6]; at 33.0 µM 1% | [6]; at 100.0 µM 4% | [7]; at 1.2 µM -5% | [7]; at 3.7 µM -4% | [7]; at 11.0 µM -4% | [7]; at 33.0 µM -5% | [7]; at 100.0 µM -1% | [8]; at 1.2 µM 5% | [8]; at 3.7 µM 0% | [8]; at 11.0 µM 4% | [8]; at 33.0 µM -4% | [8]; at 100.0 µM 7% | [9]; [17] 18% | [10]; at 1.2 µM 4% | [10]; at 3.7 µM 16% | [10]; at 11.0 µM 22% | [10]; at 33.0 µM 13% | [10]; at 100.0 µM 2% | [11]; at 1.2 µM 5% | [11]; at 3.7 µM 7% | [11]; at 11.0 µM 12% | [11]; at 33.0 µM 10% | [11]; at 100.0 µM 5% | [12]; at 1.2 µM -3% | [12]; at 3.7 µM -2% | [12]; at 11.0 µM 4% | [12]; at 33.0 µM 1% | [12]; at 100.0 µM -1% | [13]; at 1.2 µM 4% | [13]; at 3.7 µM 10% | [13]; at 11.0 µM 11% | [13]; at 33.0 µM 10% | [13]; at 100.0 µM 7% | [15]; at 1.2 µM 8% | [15]; at 3.7 µM 20% | [15]; at 11.0 µM 20% | [15]; at 33.0 µM 6% | [15]; at 100.0 µM 19%

O=C1Nc2ccc(Cl)c(I)c2C1=O
inactive: [1]; at 1.2 µM 3% | [1]; at 3.7 µM 10% | [1]; at 11.0 µM 7% | [1]; at 33.0 µM 32% | [2]; at 1.2 µM -11% | [2]; at 3.7 µM -13% | [2]; at 11.0 µM -11% | [2]; at 33.0 µM -14% | [2]; at 100.0 µM 45% | [3]; at 1.2 µM 28% | [3]; at 3.7 µM 35% | [3]; at 11.0 µM 44% | [3]; at 33.0 µM 65% | [4]; at 1.2 µM -11% | [4]; at 3.7 µM -13% | [4]; at 11.0 µM -5% | [4]; at 33.0 µM -3% | [4]; at 100.0 µM 59% | [5]; at 1.2 µM -6% | [5]; at 3.7 µM -11% | [5]; [17] -13% | [5]; at 11.0 µM -23% | [5]; at 33.0 µM 26% | [5]; [18] 60% | [5]; at 50.0 µM 35.5% | [6]; at 1.2 µM 2% | [6]; at 3.7 µM 16% | [6]; [17] 3% | [6]; at 11.0 µM 16% | [6]; at 33.0 µM 10% | [6]; [18] 6% | [6]; at 50.0 µM 62.4% | [6]; at 100.0 µM 58% | [7]; at 1.2 µM 8% | [7]; at 3.7 µM -1% | [7]; at 11.0 µM 1% | [7]; at 33.0 µM 11% | [8]; at 1.2 µM 5% | [8]; at 3.7 µM 21% | [8]; at 11.0 µM -1% | [8]; at 33.0 µM 5% | [8]; at 100.0 µM 47% | [9]; [17] 1% | [9]; [18] 32% | [9]; at 50.0 µM 37.1% | [10]; at 1.2 µM -14% | [10]; at 3.7 µM -5% | [10]; [17] -23% | [10]; at 11.0 µM -4% | [10]; at 33.0 µM 5% | [11]; at 1.2 µM -1% | [11]; at 3.7 µM 0% | [11]; at 11.0 µM 3% | [11]; at 33.0 µM 2% | [11]; at 100.0 µM 52% | [12]; at 1.2 µM 31% | [12]; at 3.7 µM 29% | [12]; at 11.0 µM 27% | [12]; at 33.0 µM 36% | [13]; at 1.2 µM 21% | [13]; at 3.7 µM 23% | [13]; at 11.0 µM 26% | [13]; at 33.0 µM 36% | [14]; [17] 0% | [14]; [18] 68% | [14]; at 50.0 µM 67.2% | [15]; at 1.2 µM 28% | [15]; at 3.7 µM 30% | [15]; at 11.0 µM 29% | [15]; at 33.0 µM 41%
active: [1]; at 100.0 µM 84% | [3]; at 100.0 µM 79% | [5]; at 100.0 µM 88% | [7]; at 100.0 µM 84% | [10]; [18] 70% | [10]; at 50.0 µM 79% | [10]; at 100.0 µM 90% | [12]; at 100.0 µM 83% | [13]; at 100.0 µM 92% | [15]; at 100.0 µM 91%

Nc1ncncc1C(C1=C(O)COC1=O)C1=C(O)COC1=O
inactive: [1]; at 1.2 µM 2% | [1]; at 3.7 µM -1% | [1]; at 11.0 µM -1% | [1]; at 33.0 µM -2% | [1]; at 100.0 µM 0% | [2]; at 1.2 µM 1% | [2]; at 3.7 µM 4% | [2]; at 11.0 µM -3% | [2]; at 33.0 µM 0% | [2]; at 100.0 µM 1% | [3]; at 1.2 µM 6% | [3]; at 3.7 µM 10% | [3]; at 11.0 µM 10% | [3]; at 33.0 µM 6% | [3]; at 100.0 µM 2% | [5]; at 1.2 µM 2% | [5]; at 3.7 µM 2% | [5]; [17] -10% | [5]; at 11.0 µM -2% | [5]; at 33.0 µM 0% | [5]; [18] 15% | [5]; at 50.0 µM 8.05% | [5]; at 100.0 µM 1% | [6]; at 1.2 µM 4% | [6]; at 3.7 µM 7% | [6]; [17] -15% | [6]; at 11.0 µM 8% | [6]; at 33.0 µM 8% | [6]; [18] -16% | [6]; at 50.0 µM 5.95% | [6]; at 100.0 µM 0% | [7]; at 1.2 µM -2% | [7]; at 3.7 µM -4% | [7]; at 11.0 µM -2% | [7]; at 33.0 µM -5% | [7]; at 100.0 µM -2% | [16]; [17] -10% | [16]; [18] 13% | [16]; at 50.0 µM 8% | [8]; at 1.2 µM -7% | [8]; at 3.7 µM -16% | [8]; at 11.0 µM -6% | [8]; at 33.0 µM -8% | [8]; at 100.0 µM -8% | [9]; [17] -5% | [9]; [18] 0% | [9]; at 50.0 µM 35.1% | [10]; at 1.2 µM -2% | [10]; at 3.7 µM -1% | [10]; [17] 1% | [10]; at 11.0 µM -1% | [10]; at 33.0 µM -2% | [10]; [18] 19% | [10]; at 50.0 µM -6.55% | [10]; at 100.0 µM -8% | [11]; at 1.2 µM 1% | [11]; at 3.7 µM 1% | [11]; at 11.0 µM -1% | [11]; at 33.0 µM 0% | [11]; at 100.0 µM 1%

Source: PubChem BioAssay (NCI)
